Consider 16 molecules from PubChem BioAssay (NCI).

Among the test systems are K-562 leukemia; MALME-3M melanoma; MDA-MB-231 breast; SF-268 CNS; SF-295 CNS; SF-539 CNS; UACC-257 melanoma; M14 melanoma; RXF 393 renal; DU-145 prostate.
Holding throughout (assay): NCI-60 one-dose screen, 48 h (100 = growth as untreated, 0 = no growth, -100 = all killed)
What all share (details): 10 µM unless noted

About 83,000 compounds went through this panel and 20% of them were active in at least one assay; those are over-represented in the sample as a whole.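 The test compound was applied at a single concentration to cells in 96-well plates for 48 hours, and percent growth was recorded.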 Unmarked numbers belong to inactive results. The source made the active and inactive calls. The calls were made as follows: active = growth percent below 10; inactive = the rest.

With `COc1ccc(C(=O)COc2ccc(/C=C3\Oc4ccc5ccccc5c4C3=O)cc2)cc1`, the growth is 83% in the test on K-562 leukemia; 85.5% in the test with MALME-3M melanoma; 97% with MDA-MB-231 breast; 104% with SF-268 CNS; 102% in the test on SF-295 CNS; 72.5% in the test with SF-539 CNS. The results for the growth with UACC-257 melanoma and in the test with M14 melanoma were 98.3% and 99.5%, respectively.

Take `C=C(CN1CCc2c([nH]c3ccccc23)C1)c1ccc(C(=O)Nc2ccon2)cc1`: the growth with K-562 leukemia was 44.2%; in the test on MALME-3M melanoma, 129%; in the test with MDA-MB-231 breast, 78.6%; in the test with SF-268 CNS, 97.1%; in the test with SF-295 CNS, 114%; in the test with SF-539 CNS it was 90%. Also, the figures for the growth with UACC-257 melanoma and in the test on M14 melanoma were 97.3% and 95.6%, respectively.

On to `O=C(Nc1nc2ccc(OC(F)(F)F)cc2s1)c1ccc(F)cc1`, for which the growth in the test with K-562 leukemia is 9.01% (active); with MALME-3M melanoma it was 10.9%; in the test on MDA-MB-231 breast, 27.1%; with RXF 393 renal it was 48.5%; in the test with SF-268 CNS, 8.27% (active); with SF-295 CNS it was 4% (active). The growth with SF-539 CNS was 21.5%; in the test with UACC-257 melanoma it was 22.3%; in the test with M14 melanoma, 37.3%.

For the molecule `O=C(COc1cccc(/C=C2\Oc3ccc4ccccc4c3C2=O)c1)c1ccc([N+](=O)[O-])cc1`, the growth was 67.3% in the test on K-562 leukemia; 67.2% with MALME-3M melanoma; 83.3% in the test with MDA-MB-231 breast; 85.6% in the test with SF-268 CNS; 117% with SF-295 CNS; 46.5% with SF-539 CNS. Also, the growth in the test with UACC-257 melanoma is 102%; in the test on M14 melanoma, 79.4%.

For the molecule `COc1ccc(CNC(=O)c2c(C)n([O-])c3ccc(OC)cc3[n+]2=O)cc1`, the growth with K-562 leukemia is 90.8%; in the test on MALME-3M melanoma, 98.6%; with MDA-MB-231 breast, 111%; in the test with SF-268 CNS it was 103%; in the test with SF-295 CNS, 239%; in the test on SF-539 CNS, 118%. In addition, the growth is 109% in the test with UACC-257 melanoma and 107% in the test on M14 melanoma.

Regarding `Cc1cc(Cl)ccc1Nc1nc(C(F)(F)F)ccc1C(=O)N/N=C/c1ccc(Cl)cc1`, the growth was 5.71% (active) in the test on K-562 leukemia; -0.888% (active) with MALME-3M melanoma; -22.5% (active) in the test on MDA-MB-231 breast; 10.4% in the test with SF-268 CNS; -41.8% (active) in the test with SF-295 CNS; 0.0279% (active) with SF-539 CNS. Besides, the growth in the test on UACC-257 melanoma was 16.6%; in the test with M14 melanoma it was 0.962% (active).

In the case of `COc1ccc(CCN2C(=O)CCC3=C2CCCC3=O)cc1OC`, the growth in the test with K-562 leukemia was 106%; in the test on MALME-3M melanoma, 91.7%; in the test on MDA-MB-231 breast, 89.9%; in the test with RXF 393 renal, 113%; in the test on SF-268 CNS it was 136%; in the test on SF-295 CNS, 112%. The growth with SF-539 CNS was 103%; in the test with M14 melanoma, 99.1%.

Take `COc1ccc(CNC(=O)c2c(C)n([O-])c3cc(F)c(F)cc3[n+]2=O)cc1`: the growth in the test with K-562 leukemia is 46.5%; with MALME-3M melanoma, 111%; with MDA-MB-231 breast it was 76.3%; with SF-268 CNS, 88.7%; with SF-295 CNS it was 57.1%; with SF-539 CNS it was 96.9%. Besides, the growth in the test with UACC-257 melanoma was 98%; in the test with M14 melanoma, 90.5%.

Take `COc1ccc2c(c1)CC/C(=C\c1ccc(OCC(=O)Nc3nc4ccccc4s3)cc1)C2=O`: the growth is 84.7% with K-562 leukemia; 92.5% in the test with MALME-3M melanoma; 82.5% in the test on MDA-MB-231 breast; 89.6% in the test on SF-268 CNS; 95% with SF-295 CNS; 73.7% with SF-539 CNS. Further, the growth in the test on UACC-257 melanoma is 96.5%; in the test on M14 melanoma, 89%.

For `CC(=O)Nc1ccc(C(=O)COc2ccc(/C=C3\CCc4ccccc4C3=O)cc2)cc1`, the growth was 80.4% with K-562 leukemia; 103% in the test on MDA-MB-231 breast; 93.6% in the test with SF-268 CNS; 104% with SF-295 CNS; 115% with SF-539 CNS; 98.9% in the test on UACC-257 melanoma. The growth with M14 melanoma is 115%.

For `COc1ccc(OC)c2c1CCC1(C2)NC(=O)NC1=O` (configuration not stated), the growth is 105% in the test on K-562 leukemia; 96.5% in the test on MALME-3M melanoma; 98.8% in the test with MDA-MB-231 breast; 108% with RXF 393 renal; 133% in the test with SF-268 CNS; 113% in the test on SF-295 CNS. Also, the growth in the test with SF-539 CNS was 95.1%; in the test with M14 melanoma it was 105%.

As for `c1ccc2nc(N/N=C3\CCCCC3C3CCCCC3)ccc2c1` (configuration not stated), the growth in the test on K-562 leukemia was 12.3%; in the test on MALME-3M melanoma it was 46.6%; in the test with MDA-MB-231 breast it was 60.8%; in the test with SF-268 CNS, 66.8%; in the test on SF-295 CNS, 25.9%; in the test with SF-539 CNS, 58.8%. For the same molecule, the growth in the test with UACC-257 melanoma and in the test with M14 melanoma was 72.1% each time.

Consider `Oc1ccccc1/C=N/N1CCCCCC1`, for which the growth in the test with DU-145 prostate is 108%; in the test with MDA-MB-231 breast it was 96.1%; in the test on RXF 393 renal it was 101%; in the test with SF-268 CNS it was 99.9%; in the test with SF-539 CNS, 113%; with UACC-257 melanoma, 129%. Further, in the test with M14 melanoma, the growth is 118%.

Turning to `COc1cccc(C2=NN(C(C)=O)C(c3cc(OC)c(OC)c(OC)c3)C2)c1` (configuration not stated), the growth in the test with K-562 leukemia was 9.66% (active); in the test on MALME-3M melanoma, 65.9%; in the test on MDA-MB-231 breast, 41.3%; with SF-268 CNS it was 38.6%; in the test with SF-295 CNS, 193%; in the test with SF-539 CNS, 7.59% (active). Moreover, the growth with UACC-257 melanoma was 48.3%; in the test with M14 melanoma it was 16.8%.

As to `O=C(N/N=C/c1ccc(Cl)cc1Cl)c1ccccc1Nc1cccc(C(F)(F)F)c1`, the growth in the test with K-562 leukemia is 35.3%; with MALME-3M melanoma, 92.5%; in the test with MDA-MB-231 breast, 48.9%; in the test with SF-268 CNS it was 112%; in the test on SF-295 CNS it was 24.4%; in the test on SF-539 CNS, -93% (active). For the same molecule, the growth in the test on UACC-257 melanoma is 83.6%; in the test with M14 melanoma, 95.6%.

For the molecule `COc1ccc2c(c1)C(=Nc1cc(OC)c(OC)c(OC)c1)C(=O)N2`, the growth in the test on K-562 leukemia is 102%; in the test on MALME-3M melanoma, 90.8%; in the test on MDA-MB-231 breast, 103%; in the test on SF-268 CNS, 98%; in the test on SF-295 CNS, 171%; in the test on SF-539 CNS, 103%. Also, the growth in the test on UACC-257 melanoma is 102%; with M14 melanoma it was 101%.
